Screening data from PubChem.
In the library only some 27% were active in any assay of this set; here they are far more common.
sEH inh: soluble epoxide hydrolase (human) inhibition. 0.34% of 91,000 active. recombinant human sEH enzymatic activity assay. AID 707. P34913. inhibition, % at 2 µM; in the data active = inhibition above about 80%
Target sequence (P34913 whole entry, looked up): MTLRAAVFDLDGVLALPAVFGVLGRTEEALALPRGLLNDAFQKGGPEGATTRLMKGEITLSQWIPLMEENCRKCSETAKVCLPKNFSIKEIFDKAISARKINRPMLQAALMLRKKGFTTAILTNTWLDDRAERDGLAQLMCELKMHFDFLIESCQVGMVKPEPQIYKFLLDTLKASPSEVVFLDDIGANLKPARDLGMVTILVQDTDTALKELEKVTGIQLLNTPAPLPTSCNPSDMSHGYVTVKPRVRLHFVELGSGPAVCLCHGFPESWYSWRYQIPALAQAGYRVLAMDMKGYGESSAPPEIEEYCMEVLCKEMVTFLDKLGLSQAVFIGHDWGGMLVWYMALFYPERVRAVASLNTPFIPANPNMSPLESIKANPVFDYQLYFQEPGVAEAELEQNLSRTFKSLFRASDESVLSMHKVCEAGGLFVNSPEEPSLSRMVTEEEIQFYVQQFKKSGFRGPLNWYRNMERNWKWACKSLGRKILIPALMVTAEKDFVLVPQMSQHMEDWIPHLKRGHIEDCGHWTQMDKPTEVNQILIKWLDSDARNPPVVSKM
CYP2C9 inh: human CYP2C9 inhibition; AID 777; P11712; inhibition, % at 5 µM; CYP2C9 Supersomes, luciferin-H conversion, luminescence; 20% of 96,000 active;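 active = blocking of liver enzyme CYP2C9 beyond about 50% at 5 µM, limit read from the data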
sEH act: soluble epoxide hydrolase (human) activation; purified human sEH enzymatic activity, activator screen; 0.04% of 91,000 active; activation, % at 2 µM; in the data active = activation above about 37%
CYP2C9 activ: CYP2C9 (human) activation; P11712; recombinant CYP2C9, luciferin-H conversion, luminescence; stronger effect = higher value; factor 1 = untreated enzyme, 0 = blocked; activation factor at 5 µM; 1.4% of 96,000 active; AID 1024;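 active = activation factor of 2 or more for CYP2C9 at a 5 µM dose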;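 also: 0 = sulfaphenazole-blocked wells and 1 = vehicle-only wells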
CYP2C19 inhib: human CYP2C19 inhibition; AID 778; CYP2C19 Supersomes, luciferin-H EGE luminescence, 30 min; inhibition, % at 5 µM; 21% of 96,000 active; P33261;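 active = CYP2C19 inhibition above a set limit at 5 µM in the primary screen, cut at about 50% in these data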;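 also: plate controls were negative control wells for no effect and 2.5 mM tranylcypromine positive control for full effect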
CYP2C19 activ: increases human CYP2C19 enzyme activity; recombinant CYP2C19, luciferin-H EGE luminescence; stronger effect = higher value; 0 = fully inhibited enzyme, 1 = untreated enzyme; activation factor at 5 µM; 96,000 tested, under 10 active;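 active = activation factor of at least 2 at 5 µM in the primary screen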;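 also: 0 = wells with 2.5 mM tranylcypromine and 1 = vehicle-only wells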
Starred values were filed as active, the others as inactive; / = no result given.

SMILES | sEH inh | CYP2C9 inh | sEH act | CYP2C9 activ | CYP2C19 inhib | CYP2C19 activ
Cc1cc(C)n(-c2ccc(C(=O)Nc3ccc(S(=O)(=O)NCc4ccco4)cc3)cc2)n1 | -12.2 | 66.3* | 13.7 | 0.3 | 24.2 | 0.8
CCOC(=O)C(NC(C)=O)(Nc1ccc(S(=O)(=O)Nc2ccncn2)cc1)C(F)(F)F (stereo not given) | -2.4 | / | 4.9 | / | / | /
COc1ccc(NC(=O)C(NS(=O)(=O)c2ccc3c(c2)CCCN3C(C)=O)C(C)C)c(OC)c1 (stereo not given) | / | 64.5* | / | 0.4 | 12.5 | 0.9
O=C(O)C1CCCCC1C(=O)NCCc1ccc(Cl)cc1 (stereo not given) | 12.3 | 40.0 | -8.9 | 0.6 | 74.7* | 0.3
NS(=O)(=O)c1ccc(NC(=O)CCc2ccccc2)cc1 | -6.3 | 30.8 | 9.0 | 0.7 | 1.0 | 1
Cn1c(SCCS(=O)(=O)c2ccc(Cl)cc2)nnc1-c1ccccc1 | 0.7 | 18.9 | -0.6 | 0.8 | 41.8 | 0.6
CCC(CC)c1nnc(NC(=O)c2cccc(S(=O)(=O)N3CCc4ccccc43)c2)s1 | 8.9 | 75.5* | -9.4 | 0.2 | 28.2 | 0.7
COC(=O)c1ccc(OC)c(CSc2nnc(COc3cccc(C)c3)o2)c1 | / | 89.9* | / | 0.1 | 96.0* | 0
CN=C1S/C(=C\c2ccc(N3CCOCC3)c(F)c2)C(=O)N1C | -2.5 | 6.9 | 5.7 | 0.9 | 11.5 | 0.9
CC(C)CCOc1ccc(C(=O)CCNC(C)C(=O)O)cc1 (stereo not given) | / | 9.0 | / | 0.9 | 5.8 | 0.9
O=C1C2CC=CCC2C(=O)N1c1n[nH]c(Cc2ccccc2)n1 (stereo not given) | -9.8 | -6.4 | 10.5 | 1.1 | -2.1 | 1
CCN(CC)c1cc2nc(C)n(Cc3ccccc3)c(=O)c2cc1NC(=O)C1CC1 | -1.6 | / | 4.7 | / | / | /
CS(=O)(=O)N1N=C(c2ccc(Br)cc2)CC1c1cccs1 (stereo not given) | -11.4 | 35.4 | 13.0 | 0.6 | 91.6* | 0.1
COc1ccc(C2=CC(c3sccc3C)n3nnnc3N2)cc1 (stereo not given) | 18.1 | 91.4* | -17.3 | 0.1 | 82.1* | 0.2
COc1ccc(-n2cnc3c(sc4nccc(N(C)C)c43)c2=O)cc1 | -7.0 | -59.8 | 7.4 | 1.6 | -4.0 | 1
COc1ccccc1N1CCN(S(=O)(=O)c2ccc3c4c(cccc24)C(=O)N3C)CC1 | -16.0 | 71.8* | 15.2 | 0.3 | 64.4* | 0.4
Cc1cc(C)nc(Sc2ccc3nnc(C(F)(F)C(F)(F)C(F)(F)F)n3n2)n1 | -2.1 | 63.4* | 2.1 | 0.4 | 58.1* | 0.4
Cc1ccc(NC(=O)CSCc2c(C)noc2C)cc1C | 22.6 | 48.1 | -22.2 | 0.5 | 93.7* | 0.1
Cc1ccc2cc(COC(=O)C3CCCO3)c(=O)[nH]c2c1 (stereo not given) | 13.2 | 3.6 | -10.3 | 1 | 0.4 | 1
CC(C)(C)NC(=O)C(=O)NNC(=O)c1ccccc1 | 1.7 | 15.1 | 1.0 | 0.8 | -6.5 | 1.1
O=C(NCCOC(=O)C1COc2ccccc2O1)C1COc2ccccc2O1 (stereo not given) | 6.2 | 69.4* | -6.6 | 0.3 | 88.4* | 0.1
O=C(CS(=O)(=O)Cc1ccccc1)Nc1nc2c(s1)CCCC2 | 11.3 | -3.0 | -13.4 | 1 | 55.8* | 0.4
CCOC(=O)c1sc(NS(=O)(=O)c2ccc(C)cc2)nc1C | -18.2 | 77.1* | 18.8 | 0.2 | 42.4 | 0.6
COc1ccc(OCc2nnc3n2N=C(c2ccc(OC)cc2)CS3)cc1 | / | 89.8* | / | 0.1 | 88.4* | 0.1
CCOC(=O)c1nnc(-c2cccs2)nc1NC(C)C | -0.4 | -1.4 | 2.5 | 1 | -1.6 | 1
SMILES | sEH inh | CYP2C9 inh | sEH act | CYP2C9 activ | CYP2C19 inhib | CYP2C19 activ
Cc1ccc(/C=N/n2c(C)n[nH]c2=S)o1 | 2.1 | -14.9 | -3.6 | 1.1 | 8.1 | 0.9
COc1ccc(Cl)cc1N1C(=O)/C(=C\c2sccc2C)N=C1SCC(=O)NC1CC1 | -0.5 | 96.6* | 1.3 | 0 | 96.7* | 0
CCCCC(=O)NN(C)c1nc(-c2ccccc2)nnc1C(F)(F)F | -3.5 | 47.1 | 1.5 | 0.5 | 77.5* | 0.2
Cc1ccc(CSc2nnc(-c3ccccn3)n2C)cc1 | 5.5 | 5.3 | -7.7 | 0.9 | 19.5 | 0.8
Cc1nnc(SCC(=O)N(Cc2ccccc2)C(C)C)n1-c1ccccc1 | -3.3 | 36.1 | 4.7 | 0.6 | 8.8 | 0.9
Cc1cc(C)c(O)c(-c2cc(C(=O)Nc3ccc(S(=O)(=O)N4CCOCC4)cc3)[nH]n2)c1 | 13.6 | 30.8 | -12.3 | 0.7 | -2.9 | 1
O=C1CC(=O)N(CCc2ccccc2)C(=O)N1CCc1ccccc1 | 11.3 | 58.1* | -9.1 | 0.4 | 3.2 | 1
